Source: PubChem BioAssay (Tox21)
“And” between values parts separate entries of the source, which are not always exact repeats. Identical values can stand only once. Results filed as inconclusive are left out. Some compounds were tested as several samples or in several runs, with calls that do not always agree. The source made the active and inactive calls. Unless noted, the call rests on the fitted dose curve; in most records, active means well fitted curve in the direction sought with a large enough effect in the repeat runs; inconclusive means weak or mixed curves; inactive means no such curve, though single readings can be large; an effect the other way counts as inactive or inconclusive.

Columns and labels:
[1] = qHTS assay to identify small molecule agonists of the RXR signaling pathway - cell viability counter screen (AID 1159529); further: nearly all actives have a fitted effect of over 50% in size; further: potency means the concentration at half of the fitted maximal effect
In short: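 Luminescence from CellTiter-Glo (30 min, RT) measured viability in the same wells as the beta-lactamase reporter readout. Cells: GeneBLAzer RXR-alpha HEK 293T, 2% charcoal-stripped FBS. Compound exposure 16 hr, 37 C.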

[2] = qHTS assay to identify small molecule antagonists of the retinoid acid receptor (RAR) signaling pathway - cell viability counter screen (AID 1159551); further: nearly all actives have a fitted effect of over 35% in size
In short: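 C3RL4 RARE-luciferase cells, 1,000/well, incubated overnight, then dosed with compound plus 1 uM retinol (final). After 6 hr at 37 C, viability read by CellTiter-Glo ATP luminescence following 30 min at room temperature.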

[3] = qHTS assay to identify small molecule agonists of the retinoic acid receptor (RAR) signaling pathway (AID 1159553); conditions: C3RL4 RARE luciferase reporter, agonist, 6 h; activation: at 73.3 µM (top of the series) unless noted; further: potency means the concentration at half of the fitted maximal effect
In short: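 C3RL4 RARE-luciferase cells were seeded at 1,000/well and grown overnight at 37 C, then exposed to compounds for 6 hr at 37 C, 5% CO2. Luciferase reagent was added and luminescence was read after 30 min at room temperature.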

[4] = qHTS assay to identify small molecule antagonists of the estrogen related receptor (ERR) signaling pathway from Tox21 library - cell viability counter screen (AID 1224834); further: nearly all actives have a fitted effect of over 30% in size; further: potency means the concentration at half of the fitted maximal effect
In short: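 ERR reporter cells, 2,000 per well, rested 6 h, then exposed to compound in DMSO for 17.5 hours at 37 C. Viability read as fluorescence after 30 min with CellTiter-Fluor.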

[5] = target: Luciferin 4-monooxygenase (Photinus pyralis) (UniProt P08659); test: qHTS assay to identify small molecule inhibitors of firefly luciferase (AID 1224835); further: nearly all actives have a fitted effect of over 25% in size; further: potency means the concentration at half of the fitted maximal effect
In short: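 Quantitative HTS format; KM concentrations of both substrates. Purified P. pyralis FLuc activity quantified from luminescence images.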

[6] = qHTS assay to identify small molecule agonists of the constitutive androstane receptor (CAR) signaling pathway - cell viability counter screen (AID 1224836); further: nearly all actives have a fitted effect of over 45% in size
In short: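 Viability read-out: CellTiter-Fluor fluorescence after 23 h compound exposure at 37 C/5% CO2 in double-stable HepG2-CYP2B6-hCAR cells, with PK11195 present at 0.75 uM final; compounds tested in 15-point titration.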

[7] = qHTS assay to identify small molecule antagonists of the constitutive androstane receptor (CAR) signaling pathway - cell viability counter screen (AID 1224837); further: nearly all actives have a fitted effect of over 45% in size
In short: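 HepG2 cells stably carrying hCAR and CYP2B6-2.2kb reporter, stimulated with 50 nM CITCO and compounds at 15 concentrations for 23 h at 37 C. Viability measured by CellTiter-Fluor fluorescence.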

[8] = target: Nuclear receptor subfamily 1 group I member 3 (Homo sapiens) (UniProt Q14994); test: qHTS assay to identify small molecule antagonists of the constitutive androstane receptor (CAR) signaling pathway (AID 1224838); further: nearly all actives have a fitted effect of over 40% in size; further: potency means the concentration at half of the fitted maximal effect
In short: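 HepG2 cells stably carrying hCAR and a CYP2B6-2.2kb luciferase reporter, seeded 4 hrs before compound (15 concentrations). Stimulated with 50 nM CITCO for 24 hr at 37 C. ONE-Glo luminescence read after 30 min at room temperature.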

[9] = target: Nuclear receptor subfamily 1 group I member 3 (Homo sapiens) (UniProt Q14994); test: qHTS assay to identify small molecule agonists of the constitutive androstane receptor (CAR) signaling pathway (AID 1224839); further: nearly all actives have a fitted effect of over 15% in size; further: potency means the concentration at half of the fitted maximal effect
In short: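 Luminescence read-out (ONE-Glo, 30 min, room temperature) from double-stable HepG2-CYP2B6-hCAR cells exposed 24 h to 15-point compound series in presence of 0.75 uM PK11195 final.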

[10] = qHTS assay to identify small molecule antagonists of the estrogen related receptor signaling pathway with the pleiotropic PPARgamma coactivator (PGC) from Tox21 10K library - cell viability counter screen (AID 1224840; active means well fitted cell-killing curve with a large enough effect in the repeat runs, not every such curve was filed as active; further: nearly all actives have a fitted effect of over 40% in size; further: potency means the concentration at half of the fitted maximal effect)
In short: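 PGC/ERR cells (2,000/well) plated 6 h, then compound-treated for 17.5 h at 37 C. Viability measured by CellTiter-Fluor fluorescence after 30 min at 37 C, multiplexed with the pathway assay.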

[11] = target: Thyrotropin receptor (Homo sapiens) (UniProt P16473); test: qHTS assay to identify small molecule agonists of the thyroid stimulating hormone receptor (TSHR) signaling pathway (AID 1224843; calls by dose curve; further: nearly all actives have a fitted effect of over 45% in size; further: potency means the concentration at half of the fitted maximal effect)
In short: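 Cell line HEK293 with TSHR; density 800/well. Exposure 30 min RT. Readout HTRF cAMP (cAMP-d2/anti-cAMP-cryptate), 1 h RT before reading.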

[12] = qHTS assay to identify small molecule antagonists of the retinoic acid receptor (RAR) signaling pathway (AID 1159552; further: nearly all actives have a fitted effect of over 50% in size; further: potency means the concentration at half of the fitted maximal effect)
In short: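 Luminescence from a RARE luciferase reporter in C3RL4 cells served as read-out. Cells received compounds together with 1 uM final retinol and incubated 6 hr at 37 C before detection reagent was added for 30 min at room temperature.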

[13] = qHTS assay to identify small molecule antagonists of the estrogen related receptor signaling pathway with the pleiotropic PPARgamma coactivator (PGC) from Tox21 10K library (AID 1224841; call rule not given here; further: actives are mostly falling curves and most rising ones were filed inactive; nearly all actives have a fitted effect of over 50% in size; further: potency means the concentration at half of the fitted maximal effect)
In short: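 PGC/ERR cell line, 2,000 cells/well, pre-incubated 6 hours at 37 C, then exposed to compounds for 18 hours at 37 C; luciferase read with One-Glo luminescence after 30 min at room temperature.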

[14] = qHTS assay to identify small molecule agonists of the estrogen related receptor signaling pathway with the pleiotropic PPARgamma coactivator (PGC) from Tox21 10K library (AID 1224842); further: nearly all actives have a fitted effect of over 15% in size
In short: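 PGC/ERR reporter cells (NTP line) were seeded 2,000 per well, rested 6 h at 37 C/5% CO2, then pin-dosed with compounds in DMSO for 18 h at 37 C; luciferase read by One-Glo luminescence after 30 min at room temperature.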

[15] = qHTS assay to identify small molecule antagonists of the estrogen related receptor (ERR) signaling pathway - cell viability counter screen (AID 1224818)
In short: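 ERR cells, 2,000 per well, compound added after 6 h and incubated 17.5 h at 37 C. Viability read by CellTiter-Fluor fluorescence after a further 30 min at 37 C.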

[16] = qHTS assay to identify small molecule antagonists of the estrogen related receptor signaling pathway with the pleiotropic PPARgamma coactivator (PGC) cell viability counter screen (AID 1224822)
In short: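 PGC/ERR cells rested 6 h, then compound-treated 17.5 h at 37 C. CellTiter-Fluor added for 30 min at 37 C, viability measured by fluorescence intensity.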

Measured: Potency

Chain of Luciferin 4-monooxygenase (Photinus pyralis) (P08659 whole entry, looked up): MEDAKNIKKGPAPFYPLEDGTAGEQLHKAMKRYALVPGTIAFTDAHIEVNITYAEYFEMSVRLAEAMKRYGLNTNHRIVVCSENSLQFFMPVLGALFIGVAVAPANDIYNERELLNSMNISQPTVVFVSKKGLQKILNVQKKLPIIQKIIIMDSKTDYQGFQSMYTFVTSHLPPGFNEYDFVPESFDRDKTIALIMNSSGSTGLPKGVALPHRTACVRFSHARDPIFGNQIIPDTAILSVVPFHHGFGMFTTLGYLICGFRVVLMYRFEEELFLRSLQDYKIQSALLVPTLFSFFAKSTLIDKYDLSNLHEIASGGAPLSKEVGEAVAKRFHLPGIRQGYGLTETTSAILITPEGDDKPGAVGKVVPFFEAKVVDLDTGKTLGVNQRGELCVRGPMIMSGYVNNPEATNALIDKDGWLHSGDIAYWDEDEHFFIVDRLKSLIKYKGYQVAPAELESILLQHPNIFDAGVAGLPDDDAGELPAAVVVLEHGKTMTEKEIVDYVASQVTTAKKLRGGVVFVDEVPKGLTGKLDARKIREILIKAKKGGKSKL
Chain of Nuclear receptor subfamily 1 group I member 3 (Homo sapiens) (Q14994 whole entry, looked up): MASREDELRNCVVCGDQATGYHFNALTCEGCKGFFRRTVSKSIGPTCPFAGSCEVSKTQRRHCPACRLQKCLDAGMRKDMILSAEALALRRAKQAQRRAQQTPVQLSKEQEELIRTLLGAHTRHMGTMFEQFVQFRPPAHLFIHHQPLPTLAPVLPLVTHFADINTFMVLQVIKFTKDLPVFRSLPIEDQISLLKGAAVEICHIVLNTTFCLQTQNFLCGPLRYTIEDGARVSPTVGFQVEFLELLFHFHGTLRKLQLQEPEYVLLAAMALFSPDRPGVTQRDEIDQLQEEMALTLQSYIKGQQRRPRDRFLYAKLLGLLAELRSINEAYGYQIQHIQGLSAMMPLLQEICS
Chain of Thyrotropin receptor (Homo sapiens) (P16473 whole entry, looked up): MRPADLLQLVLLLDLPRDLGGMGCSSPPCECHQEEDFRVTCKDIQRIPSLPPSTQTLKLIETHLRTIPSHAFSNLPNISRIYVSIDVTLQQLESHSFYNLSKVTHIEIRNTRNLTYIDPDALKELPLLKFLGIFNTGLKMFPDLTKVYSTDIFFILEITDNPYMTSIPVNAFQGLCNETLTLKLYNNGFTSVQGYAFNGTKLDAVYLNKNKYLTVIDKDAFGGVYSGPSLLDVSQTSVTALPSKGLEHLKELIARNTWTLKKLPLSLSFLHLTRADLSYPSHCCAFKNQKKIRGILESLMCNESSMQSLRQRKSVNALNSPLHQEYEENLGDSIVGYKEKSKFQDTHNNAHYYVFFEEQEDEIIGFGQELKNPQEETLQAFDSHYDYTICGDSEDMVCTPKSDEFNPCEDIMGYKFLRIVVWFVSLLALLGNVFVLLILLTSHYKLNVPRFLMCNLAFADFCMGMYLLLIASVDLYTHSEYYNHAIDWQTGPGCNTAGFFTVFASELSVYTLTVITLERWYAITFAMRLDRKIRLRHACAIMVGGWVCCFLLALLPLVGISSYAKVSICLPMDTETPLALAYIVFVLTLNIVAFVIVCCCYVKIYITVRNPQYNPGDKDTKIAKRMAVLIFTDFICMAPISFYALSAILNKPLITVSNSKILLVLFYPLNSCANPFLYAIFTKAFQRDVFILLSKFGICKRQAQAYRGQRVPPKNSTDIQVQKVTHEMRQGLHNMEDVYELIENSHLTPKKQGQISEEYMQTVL

CC(=O)O[C@]1(C(C)=O)CC[C@H]2[C@@H]3C=C(Cl)C4=CC(=O)CC[C@]4(C)[C@H]3CC[C@@]21C
active: [4] 61 µM
not listed: [12] | [13] | [14] | [15] | [16]
inactive: all other assays above

CN1CCOCC1
not listed: [5] | [11] | [15] | [16]
inactive: all other assays above

C1CN(SSN2CCOCC2)CCO1
inactive: [2] | [3] | [5] | [6] | [14] | [11]
active: [1] 54.4 µM | [12] 53.9 µM | [13] 53.9 µM

C=C[C@@]1(C)CC(=O)[C@]2(O)[C@@]3(C)[C@@H](O)CCC(C)(C)[C@@H]3[C@H](O)[C@H](OC(C)=O)[C@@]2(C)O1
active: [1] 11 µM and 7.56 µM | [11] 17.2 nM and 18.8 nM
27.3 µM (active) and inactive: [8]
not listed: [4] | [13] | [14] | [15] | [16]
inactive: all other assays above

CC1(C)O[C@@H]2C[C@H]3[C@@H]4C[C@H](F)C5=CC(=O)C=C[C@]5(C)[C@@]4(F)[C@@H](O)C[C@]3(C)[C@]2(C(=O)CO)O1
not listed: [8] | [9] | [13] | [14] | [15] | [16]
inactive: all other assays above

OCCNCCO
not listed: [8] | [9] | [15] | [16]
inactive: all other assays above

O=C(O)c1cc(=O)[nH]c(=O)[nH]1
not listed: [8] | [9] | [15] | [16]
inactive: all other assays above

C=CCNCC=C
inactive: [1] | [2] | [12] | [3] | [4] | [5] | [6] | [7] | [10]

O=C(O)CCCCCCCCCCCC(=O)O
60.1 µM (active) and inactive: [13]
not listed: [3] | [8] | [9] | [15] | [16]
inactive: all other assays above

CC(=O)OC(C)C
not listed: [8] | [9] | [13] | [14] | [15] | [16]
inactive: all other assays above

O=C(O)COCCN1CCN(C(c2ccccc2)c2ccc(Cl)cc2)CC1 (stereo unspecified)
not listed: [3] | [8] | [12] | [13] | [14]
inactive: all other assays above

Nc1ccc2c(c1)C(=O)c1ccccc1C2=O
inactive: [1] | [2] | [12] | [6] | [7] | [8] | [10]
active: [3] 338 nM and 273 nM | [5] 2.78 µM and 2.52 µM | [9] 1.34 µM and 969 nM

c1ccc2c(c1)ccc1ncccc12
active: [5] 62.8 µM and 35.6 µM | [9] 54.1 µM and 48.6 µM
not listed: [3] | [8] | [15] | [16]
inactive: all other assays above

COc1ccc(-c2coc3cc(O)cc(O)c3c2=O)cc1
active: [3] 686 nM | [5] 6.38 µM and 5.03 µM | [9] 15.5 µM and 27.3 µM
inactive: [1] | [2] | [12] | [6] | [7] | [10] | [11]

[O-]/[N+](=N\O)c1ccccc1
active: [3] 48600 nM | [5] 35.3 µM and 22.4 µM
not listed: [9] | [12] | [13] | [15] | [16]
inactive: all other assays above

COc1ccc(C(=O)c2ccccc2O)c(O)c1
not listed: [8] | [9] | [15] | [16]
inactive: all other assays above

CCCCCC1C(=O)CCC1CC(=O)OC (stereo unspecified)
not listed: [8] | [9] | [15] | [16]
inactive: all other assays above

CCCCCCCC/C=C\CCCCCCCC(=O)O
active: [5] 71.4 µM
not listed: [8] | [9] | [13] | [14] | [15] | [16]
inactive: all other assays above

Cc1ccc([N+](=O)[O-])c(C)c1
31.7 µM (active) and inactive: [5]
24.6 µM (active) and inactive: [1]
61.1 µM (active) and inactive: [13]
inactive: [2] | [3] | [9] | [14] | [11]
6.11 µM (active) and inactive: [12]
21.7 µM (active) and inactive: [10]
17.2 µM (active) and inactive: [4]

c1ccc2c(c1)ccc1cc3c(ccc4ccccc43)cc12
inactive: [1] | [2] | [12] | [4] | [6] | [7] | [10] | [11]
active: [3] 152 nM and 215 nM | [5] 788 nM and 250 nM
